Measurements reported in the supplement of paper PMC6555819.

Key:
Test in all cases: PBM binding z-score (relative to random genomic background probes); higher = stronger binding; sequences stand for … in GC…GCGATTGACAGCGTAGAATGAAGG
[1] = test system: FXR:RXRa (NR concentration 270 nM, RXRa partner concentration 90 nM)
Outline: (§1)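 Binding z-scores take random background probes as their reference. They come from custom Agilent 4×180K protein-binding microarrays incubated 1 h with ligand-free nuclear receptor dimers, with antibodies against each partner (one per run) detecting binding. Scanned fluorescence was regression-normalized.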

[2] = test system: LXRa:RXRa (NR concentration 270 nM, RXRa partner concentration 90 nM)
Outline: as §1

[3] = test system: LXRa homodimer (NR concentration 270 nM)
Outline: as §1

[4] = test system: LXRb:RXRa (NR concentration 270 nM, RXRa partner concentration 90 nM)
Outline: as §1

[5] = test system: LXRb homodimer (NR concentration 270 nM)
Outline: as §1

[6] = test system: PPARa:RXRa (NR concentration 270 nM, RXRa partner concentration 90 nM)
Outline: as §1

[7] = test system: PPARg:RXRa (NR concentration 180 nM, RXRa partner concentration 90 nM)
Outline: as §1

[8] = test system: PPARg:RXRa 270nM:90nM, anti-RXR (NR concentration 270 nM, RXRa partner concentration 90 nM)
Outline: as §1

[9] = test system: PPARg:RXRa 30nM:10nM, anti-RXR (NR concentration 30 nM, RXRa partner concentration 10 nM)
Outline: as §1

[10] = test system: PPARg:RXRa 90nM:30nM, anti-RXR (NR concentration 90 nM, RXRa partner concentration 30 nM)
Outline: as §1

Sequence	PBM binding z-score [1]	PBM binding z-score [2]	PBM binding z-score [3]	PBM binding z-score [4]	PBM binding z-score [5]	PBM binding z-score [6]	PBM binding z-score [7]	PBM binding z-score [8]	PBM binding z-score [9]	PBM binding z-score [10]
TCTAGCAGGCCAGACGGTCACTCAAGAGGTACGG	-0.139	-0.465	-0.491	-0.378	-0.934	0.21	0.662	1.52	1.72	1.67
CCTACTGGGCCATCAGGTCAATGATATCAACGTT	1.53	0.905	0.486	1.15	-0.402	2.54	2.79	3.37	0.642	2.76
CCTTACGGGTCACTCCAGGATATAGCATCGGAGT	4.88	5.8	0.346	2.94	0.014	4.08	3.39	3.49	1.08	2.48
ATCGAAAGGTAGAAGGTGAGTATACCCACCCGAA	0.00191	0.0493	-0.115	-0.132	0.0948	1.26	1.3	1.72	0.876	1.03
CGAACTAGGTCATTGACAGGACAGTGAATAGTAA	4.56	2.89	0.461	2.07	0.0276	4.67	7.66	6.13	3.8	5.54
ACTAGTTGGTCAGCTGAGGTGACACACAATTCGG	1.58	0.508	-0.0551	0.499	-0.125	1.27	1.16	0.582	-0.235	0.398
TAGCCTAGGTCATGCGGTCCAGTATAGTGTCGGC	4.09	2.83	0.301	1.8	-0.379	3.51	2.34	2.32	0.235	1.3
CAAACTAGGTCACAGAGGTCAAAGTCCGTGCGTA	7.61	6.66	7.31	6.24	2.21	6.66	10.2	8.58	6.84	8.64
CCAGACAGGTGAAAGGTATCTCAGTCTGGTACGC	-0.129	0.0546	-0.271	0.122	-0.633	2.07	3.41	4.19	1.94	4.13
TGTCAAAGTTCAAAGCTAACGTAAGTATCCACAC	6.52	6.15	3.83	4.14	1.86	5.22	7.92	7.25	4.27	7.06
ATCTCTAGGTAAGAGTCAGTTCAGTGAAGAACGC	0.322	0.41	0.44	0.262	0.685	0.413	0.239	1.03	0.45	0.958
GATACAGGGTCAAGGCTAGAGTACGCGTATTGAT	6.01	4.13	0.107	3.78	0.158	5.61	5.73	5.61	2.19	4.21
TGAACGAGGTTATAAGATCAGGGAACGTTGCAAA	1.41	1.2	-0.217	1.08	-0.589	2.56	1.16	1.5	0.646	1.06
CAAACTAGGTCCAAGGTCAAAGTCGAGCCAACCA	3.97	3.48	1.97	3.75	0.508	5.32	9.35	7.68	7.65	8.28
AGAACGAGGGCAATGAGTTGAAAGCACGGGTGGC	0.345	0.43	-0.528	-0.0192	-0.804	1.57	1.36	1.21	-0.135	0.569
CCTGCTAGGTCAATGGGCAGCTAAAGCAGCTCGC	1.94	1.62	-0.481	0.861	-0.588	2.59	2.02	3.18	0.64	2.19
AATCAAAGTTCATCTAGGTAACGTAAGATATGCT	6.64	6.2	7.11	4.15	2.37	4.75	4.35	4.25	2.04	3.19
GCTGCTAGGTCAGGTTGGTCAGCTCACGGGTACG	1.27	0.883	-0.243	0.696	-0.186	1.57	0.553	0.724	-0.171	0.333
AGTCAAAGTTCACTAGGTAACGTAGGATTCAGCT	5.02	4.93	3.02	2.92	0.939	4.65	7.24	6.38	3.58	5.79
ACTTACGGGTAAACGAGGTTATAGCACGCGTATA	0.677	2.57	0.806	1.56	0.485	2.01	0.93	0.752	0.277	0.238
CGAACTAGGTCATCCAGGACAGTGCATACATTGA	4.36	2.32	0.87	2.15	0.0357	4.85	7.67	6.47	3.97	5.85
CAAACTAGGTCACGAAAGGTTAAAGTCGAATGAC	5.89	7.18	3.46	5.5	0.758	6.04	9.67	7.92	5.98	8.04
ATCTCTAGGTAACAATTTCAGTGAAAGAGAGGAC	0.775	0.589	0.266	0.374	1.34	0.437	0.734	0.62	0.676	0.649
AATACAGGGTCACTAGGCCAGCGTAGGTACGAAT	6.02	4.76	0.904	3.93	0.853	5.62	7.64	6.28	3.54	5.52
